Experimental data from PubChem BioAssay (Tox21).
Unmarked numbers belong to inactive results. Records with an inconclusive call do not appear. A call without a number means that no potency is given here. Activity calls are given as the source filed them. Unless noted, calls come from the whole dose curve; as a rule, active = well fitted curve in the direction sought with a large enough effect in the repeat runs; inconclusive = weak or mixed curves; inactive = no such curve, though single readings can be large; an effect the other way counts as inactive or inconclusive.

Assays:
[1] = biological target: Estrogen receptor (Homo sapiens) (UniProt P03372); experiment: qHTS assay to identify small molecule agonists of the estrogen receptor alpha (ER-alpha) signaling pathway in the presence of an antagonist (AID 1259383; calls by dose curve; note: top concentration of the series differs between compounds; nearly all actives have a fitted effect of over 15% in size)
Chain of Estrogen receptor (Homo sapiens) (P03372 whole entry, looked up): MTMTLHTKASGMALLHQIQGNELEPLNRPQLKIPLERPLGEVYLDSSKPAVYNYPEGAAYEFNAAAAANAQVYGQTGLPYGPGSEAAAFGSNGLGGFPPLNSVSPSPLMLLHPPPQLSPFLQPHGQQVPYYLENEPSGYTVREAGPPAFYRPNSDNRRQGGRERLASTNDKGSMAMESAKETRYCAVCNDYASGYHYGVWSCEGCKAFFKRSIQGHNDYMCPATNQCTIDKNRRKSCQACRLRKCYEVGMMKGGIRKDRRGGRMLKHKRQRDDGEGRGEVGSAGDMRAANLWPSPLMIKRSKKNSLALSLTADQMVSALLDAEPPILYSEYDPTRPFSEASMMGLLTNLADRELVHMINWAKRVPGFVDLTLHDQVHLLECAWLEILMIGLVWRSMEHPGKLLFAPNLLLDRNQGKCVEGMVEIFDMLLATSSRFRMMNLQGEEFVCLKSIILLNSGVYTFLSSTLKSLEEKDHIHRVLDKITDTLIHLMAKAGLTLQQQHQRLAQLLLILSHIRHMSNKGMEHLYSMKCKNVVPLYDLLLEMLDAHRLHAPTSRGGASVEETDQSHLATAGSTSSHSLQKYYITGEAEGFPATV
Procedure, shortened: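 ER-alpha agonism measured under antagonist challenge: 10.0nM ICI-182,780 (final) plus compound, 15 concentrations, 22hr, VM7Luc4E2 ERE-luciferase cells. Read by luminescence.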

[2] = qHTS assay to identify small molecule agonists of the estrogen receptor alpha (ER-alpha) signaling pathway in the presence of an antagonist - cell viability counter screen (AID 1259386);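 note: series mostly up to about 92 µM; cells exposed to compounds for 22 h at 37 °C before the viability read; nearly all actives have a fitted effect of over 30% in size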
Procedure, shortened: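 Steps: 5-day stripped-FBS culture; seed and incubate 24hr; add ICI-182,780 (10.0nM final); pin 15-point compound titration; incubate 22hr at 37C; add CellTiter-Fluor at 21hr; read fluorescence.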

[3] = biological target: Progesterone receptor (Homo sapiens) (UniProt P06401); experiment: qHTS assay to identify small molecule agonists of the progesterone receptor (PR) signaling pathway (AID 1346784; calls by dose curve; note: nearly all actives have a fitted effect of over 30% in size)
Chain of Progesterone receptor (Homo sapiens) (P06401 whole entry, looked up): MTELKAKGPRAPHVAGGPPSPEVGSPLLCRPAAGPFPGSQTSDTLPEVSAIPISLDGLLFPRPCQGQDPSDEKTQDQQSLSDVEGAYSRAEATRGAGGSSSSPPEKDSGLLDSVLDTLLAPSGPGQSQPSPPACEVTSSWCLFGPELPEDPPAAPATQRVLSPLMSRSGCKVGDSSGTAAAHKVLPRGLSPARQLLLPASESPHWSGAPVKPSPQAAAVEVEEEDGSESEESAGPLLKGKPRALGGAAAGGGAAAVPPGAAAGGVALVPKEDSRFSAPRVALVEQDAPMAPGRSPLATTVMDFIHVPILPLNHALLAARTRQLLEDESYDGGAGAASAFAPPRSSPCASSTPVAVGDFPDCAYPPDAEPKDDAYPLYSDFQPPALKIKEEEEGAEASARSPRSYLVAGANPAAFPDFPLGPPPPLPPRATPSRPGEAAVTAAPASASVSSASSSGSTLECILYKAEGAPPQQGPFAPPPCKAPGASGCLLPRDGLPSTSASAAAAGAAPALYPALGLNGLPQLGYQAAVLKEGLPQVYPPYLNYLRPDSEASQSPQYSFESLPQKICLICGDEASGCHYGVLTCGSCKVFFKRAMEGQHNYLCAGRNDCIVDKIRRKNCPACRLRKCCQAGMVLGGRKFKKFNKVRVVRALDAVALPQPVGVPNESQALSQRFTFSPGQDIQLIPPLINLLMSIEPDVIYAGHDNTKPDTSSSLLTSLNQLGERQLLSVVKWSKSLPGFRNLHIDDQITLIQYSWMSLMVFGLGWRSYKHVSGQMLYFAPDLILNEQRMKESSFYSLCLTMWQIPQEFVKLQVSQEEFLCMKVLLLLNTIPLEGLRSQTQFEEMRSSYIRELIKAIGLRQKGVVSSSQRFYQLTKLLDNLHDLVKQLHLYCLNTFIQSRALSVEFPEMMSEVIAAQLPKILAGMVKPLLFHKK
Procedure, shortened: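 Using charcoal-stripped serum (2%) to limit endogenous steroids, PR-UAS-bla HEK 293T cells received compounds for 16 hr at 37C after 6 hr plating; beta-lactamase FRET fluorescence was recorded following 2 hr substrate loading at room temperature.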

[4] = biological target: Progesterone receptor (Homo sapiens) (UniProt P06401); experiment: qHTS assay to identify small molecule antagonists of the progesterone receptor (PR) signaling pathway (AID 1346795; active = well fitted inhibition curve with a large enough effect in the signal ratio in the repeat runs, not every such curve was filed as active; the % refers to the signal ratio)
Procedure, shortened: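 Inhibition of R5020-induced (1 nM final) beta-lactamase reporter signal in PR-UAS-bla HEK293T cells was scored by FRET fluorescence after overnight (16 hr) compound treatment.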

[5] = qHTS assay to identify small molecule antagonists of the progesterone receptor (PR) signaling pathway - cell viability counter screen (AID 1346798); note: series mostly up to about 92 µM; nearly all actives have a fitted effect of over 50% in size
Procedure, shortened: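 ATP content as viability readout: CellTiter-Glo luminescence, 30 min room temperature, in PR-UAS-bla HEK293T cells after 16 hr compound/R5020 treatment at 37C and 5% CO2.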

[6] = qHTS assay to identify small molecule agonists of the progesterone receptor (PR) signaling pathway - cell viability counter screen (AID 1346799; calls by dose curve; note: nearly all actives have a fitted effect of over 45% in size)
Procedure, shortened: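 Cytotoxicity in PR-bla HEK293T cells: 16 h compound, 37C; CellTiter-Glo added post-FRET read; luminescence after 30 min RT.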

[7] = qHTS assay to identify small molecule agonists of the TGF-beta/Smad signaling pathway - cell viability counter screen (AID 1346829); note: top concentration of the series differs between compounds; nearly all actives have a fitted effect of over 45% in size
Procedure, shortened: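 After overnight seating at 37 C and 5% CO2, reporter cells got compounds for 5 hr and FRET substrate for 2 hr; cell viability then came from CellTiter-Glo luminescence.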

[8] = qHTS assay to identify small molecule agonists of the TGF-beta/Smad signaling pathway (AID 1346859; active = well fitted activation curve with a large enough effect in the signal ratio in the repeat runs, not every such curve was filed as active; the % refers to the signal ratio; note: series mostly up to about 77 µM)
Procedure, shortened: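 Stable Smad binding element-beta-lactamase HEK 293T cells; 5 hr compound exposure at 37 C under 5% CO2; 2 hr room-temperature substrate step; fluorescence excited at 405 nm, collected at 460 nm and 530 nm.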

[9] = biological target: Thyrotropin-releasing hormone receptor (Homo sapiens) (UniProt P34981); experiment: qHTS assay to identify small molecule antagonists of the thyrotropin-releasing hormone receptor (TRHR) signaling pathway (AID 1346877; active = well fitted inhibition curve with a large enough effect in the repeat runs, not every such curve was filed as active; note: series mostly up to about 51 µM)
Chain of Thyrotropin-releasing hormone receptor (Homo sapiens) (P34981 whole entry, looked up): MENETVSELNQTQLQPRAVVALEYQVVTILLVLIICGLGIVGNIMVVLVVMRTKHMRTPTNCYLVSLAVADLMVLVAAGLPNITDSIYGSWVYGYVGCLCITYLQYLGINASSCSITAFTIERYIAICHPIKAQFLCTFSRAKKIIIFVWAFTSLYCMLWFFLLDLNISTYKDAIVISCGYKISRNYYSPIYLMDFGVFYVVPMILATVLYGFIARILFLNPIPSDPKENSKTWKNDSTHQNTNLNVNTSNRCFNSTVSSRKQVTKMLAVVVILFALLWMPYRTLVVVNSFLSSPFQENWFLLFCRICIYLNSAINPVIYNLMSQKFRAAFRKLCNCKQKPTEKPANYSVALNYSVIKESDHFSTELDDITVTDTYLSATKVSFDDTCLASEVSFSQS
Procedure, shortened: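 Human TRHR in HEK293 cells; inhibition of the intracellular calcium rise triggered by 1 nM TRH was followed by fluorescence over 3 min. Compounds were run at 15 concentrations, three replicates each.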

[10] = biological target: Thyrotropin-releasing hormone receptor (Homo sapiens) (UniProt P34981); experiment: qHTS assay to identify small molecule agonists of the thyrotropin-releasing hormone receptor (TRHR) signaling pathway (AID 1346891; calls by dose curve; note: potency is the fitted concentration of half-maximal effect;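 for activation: HEK293 cells expressing TRHR with calcium dye readout; series mostly up to about 58 µM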)
Procedure, shortened: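 In 1536-format, 1500 TRHR-Hek293 cells per well grew 18 h, took up calcium dye for 2 h at 37 °C, received compound, and were read kinetically; 15-point titrations, triplicates.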

[11] = Human pregnane X receptor (PXR) small molecule agonists, qHTS cell viability counter screen (AID 1346977); note: nearly all actives have a fitted effect of over 50% in size
Procedure, shortened: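 Readout is CellTiter-Fluor fluorescence from PXR-Luc HepG2 cells. Plated cells rested 5hr, then were treated with compounds for 24hr at 37C and 5% CO2, with reagent present during the last hour.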

[12] = Caspase-3/7 induction in HepG2 cells by small molecules, qHTS assay (AID 1346978); note: nearly all actives have a fitted effect of over 15% in size
Procedure, shortened: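 Wild-type HepG2 cells (2,000/well) were settled 5 h at 37 C, 5% CO2, then exposed to compounds in DMSO for 17 h. Caspase-3/7 activity was read by luminescence 30 min after adding Caspase-Glo 3/7 reagent at room temperature.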

[13] = Caspase-3/7 induction in CHO-K1 cells by small molecules, qHTS cell viability counter screen (AID 1346979); note: nearly all actives have a fitted effect of over 35% in size
Procedure, shortened: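 To flag cytotoxic compounds, treated CHO-K1 wild-type cells were given CellTiter-Fluor at 16hr and read fluorescently after 1hr at 37C; the caspase-3/7 luminescence was measured in these same wells.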

[14] = Caspase-3/7 induction in HepG2 cells by small molecules, qHTS cell viability counter screen (AID 1346981); note: series mostly up to about 92 µM; nearly all actives have a fitted effect of over 30% in size
Procedure, shortened: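 The parent HepG2 line is plated at 2,000 cells per well and rested 5 hr before compound pinning from DMSO stocks. Following a 16-hr treatment at 37 C, a fluorogenic live-cell substrate (CellTiter-Fluor) reports viability after 1 hr.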

[15] = biological target: Nuclear receptor subfamily 1 group I member 2 (Homo sapiens) (UniProt O75469); experiment: Human pregnane X receptor (PXR) small molecule agonists, qHTS assay (AID 1346982); note: nearly all actives have a fitted effect of over 35% in size
Chain of Nuclear receptor subfamily 1 group I member 2 (Homo sapiens) (O75469 whole entry, looked up): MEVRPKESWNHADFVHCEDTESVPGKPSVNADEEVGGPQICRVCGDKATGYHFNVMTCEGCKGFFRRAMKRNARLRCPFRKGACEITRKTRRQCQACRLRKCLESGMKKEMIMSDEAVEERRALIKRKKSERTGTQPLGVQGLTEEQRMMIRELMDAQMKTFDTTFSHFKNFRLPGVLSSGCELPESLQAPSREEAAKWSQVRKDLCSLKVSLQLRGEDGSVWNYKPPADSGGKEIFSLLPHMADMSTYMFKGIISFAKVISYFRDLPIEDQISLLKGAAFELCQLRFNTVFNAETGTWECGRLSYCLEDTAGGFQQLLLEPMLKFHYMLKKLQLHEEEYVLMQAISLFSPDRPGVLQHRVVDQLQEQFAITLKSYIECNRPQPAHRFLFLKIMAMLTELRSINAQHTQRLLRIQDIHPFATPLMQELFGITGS
Procedure, shortened: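 After plating in 5% charcoal-stripped FBS and a 5 hr rest, PXR-Luc HepG2 cells received compounds in DMSO. Following 24 hr at 37 C, ONE-Glo was added and light output read.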

[16] = biological target: Nuclear receptor subfamily 1 group I member 2 (Rattus norvegicus) (UniProt Q9R1A7); experiment: Rat pregnane X receptor (rPXR) activation by small molecules, qHTS assay (AID 1346983); settings: rPXR luciferase reporter cells, One-Glo luminescence, 24 h; max activation: stronger effect = higher value; note: nearly all actives have a fitted effect of over 20% in size
Chain of Nuclear receptor subfamily 1 group I member 2 (Rattus norvegicus) (Q9R1A7 whole entry, looked up): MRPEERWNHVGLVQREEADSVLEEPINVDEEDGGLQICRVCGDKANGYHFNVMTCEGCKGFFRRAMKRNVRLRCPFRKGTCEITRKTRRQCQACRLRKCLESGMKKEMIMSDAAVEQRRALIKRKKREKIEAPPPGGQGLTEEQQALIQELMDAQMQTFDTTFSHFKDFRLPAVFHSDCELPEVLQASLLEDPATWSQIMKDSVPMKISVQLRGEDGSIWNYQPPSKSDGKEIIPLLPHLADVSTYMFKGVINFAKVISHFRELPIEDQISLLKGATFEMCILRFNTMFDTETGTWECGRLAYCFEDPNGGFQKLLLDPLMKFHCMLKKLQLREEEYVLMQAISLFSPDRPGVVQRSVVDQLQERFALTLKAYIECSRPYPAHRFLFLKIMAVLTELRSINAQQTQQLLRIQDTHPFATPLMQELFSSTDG
Procedure, shortened: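 Cell-based rPXR luciferase reporter assay, 2,000 cells per well, rested 5hr at 37 C before compound addition in DMSO, then 24 hr at 37 C. One-Glo reagent was added and luminescence read after 30 min at room temperature.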

[17] = qHTS assay to identify small molecule agonists or antagonists of the thyroid stimulating hormone receptor (TSHR) signaling pathway - wild type cell line counter screen (AID 1259384; calls by dose curve)
Procedure, shortened: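 Wild-type HEK293 cells were plated 18 h at 37 C/5% CO2, pin-dosed with compound plus Ro20-1724 medium, held 30 min at room temperature, then given cAMP-d2 and anti-cAMP-cryptate; fluorescence was read after 1 h. Fifteen concentrations, triplicate.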

[18] = qHTS assay to identify small molecule antagonists of the TGF-beta/Smad signaling pathway - cell viability counter screen (AID 1346824); note: nearly all actives have a fitted effect of over 50% in size
Procedure, shortened: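 SBE-bla HEK 293T cells were plated overnight at 37 C, then given compounds in DMSO plus TGF-beta1 (added as 0.25 ng/mL solution) for 5 hr. After the bla read, CellTiter-Glo was added to the same wells and luminescence read after 30 min at room temperature.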

[19] = Caspase-3/7 induction in CHO-K1 cells by small molecules, qHTS assay (AID 1346980); note: nearly all actives have a fitted effect of over 15% in size
Procedure, shortened: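 Wild-type cells were seeded at 1,500 per well and settled 5 hr at 37 C, 5% CO2, then exposed to DMSO-dissolved compounds for 17 hr. Caspase-Glo 3/7 reagent was added, and luminescence was read after 30min at room temperature.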

SMILES	Potency [1]	outcome [2]	Potency [3]	Potency [4]	outcome [5]	Potency [6]	outcome [7]	outcome [8]	outcome [9]	Potency [10]	outcome [11]	outcome [12]	Potency [13]	outcome [14]	Potency [15]	max activation [16] [%]	outcome [17]	outcome [18]	outcome [19]
C[C@@H](CN1CC(=O)NC(=O)C1)N1CC(=O)NC(=O)C1	inactive	inactive	inactive	inactive	inactive	inactive	inactive	inactive	inactive	inactive	inactive	inactive	inactive	inactive	inactive	-0.624	–	–	–
COC(=O)c1ccc(C(=O)O)cc1	inactive	inactive	inactive	–	inactive	inactive	inactive	inactive	–	–	inactive	inactive	inactive	inactive	inactive	–	inactive	inactive	inactive
CC(CN1CC(=O)NC(=O)C1)N1CC(=O)NC(=O)C1 (centres undefined)	inactive	inactive	inactive	inactive	inactive	inactive	–	inactive	inactive	inactive	inactive	inactive	inactive	–	–	–	–	inactive	–
CC/C=C\CCOC(=O)c1ccccc1	inactive	inactive	–	–	inactive	inactive	inactive	inactive	inactive	–	inactive	inactive	inactive	inactive	inactive	–	inactive	–	–
C=CC(=O)OCC[N+](C)(C)C	inactive	inactive	inactive	–	–	inactive	inactive	inactive	inactive	1.56 µM (active)	inactive	inactive	inactive	inactive	inactive	–	inactive	inactive	inactive
Cc1cc(C)c(C)c(C)c1	inactive	inactive	inactive	inactive	–	inactive	inactive	inactive	–	–	inactive	inactive	inactive	inactive	inactive	–	–	inactive	inactive
CC(C)(C)C(=O)CC(=O)C(C)(C)C	inactive	inactive	inactive	inactive	inactive	inactive	–	inactive	inactive	inactive	inactive	inactive	inactive	inactive	inactive	–	inactive	inactive	inactive
CCOC(=O)[C@H](CCc1ccccc1)N[C@H]1CS[C@H](c2cccs2)CN(CC(=O)O)C1=O	inactive	inactive	–	–	–	inactive	inactive	inactive	–	–	inactive	inactive	inactive	inactive	inactive	-2.69	inactive	–	inactive
CC[C@@]1(c2ccccc2)NC(=O)N(C)C1=O	inactive	inactive	inactive	–	–	inactive	inactive	inactive	inactive	inactive	inactive	inactive	inactive	inactive	inactive	-0.191	inactive	inactive	inactive
